The panel holds about 79,000 compounds, 15% with a hit somewhere; the sample as a whole holds those more often. A number with no mark means an inactive call. Activity calls are given as the source filed them. Cut-off read from the data, not from the text of the source: active = growth inhibition above about 70%; inactive = the rest.

Here are results for ten molecules from PubChem BioAssay (NCI).

Experiment [1] in a line: NCI Yeast Anticancer Drug Screen. Data for the rad50 strain (AID 155).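 Note: 0% = growth of vehicle-only cultures of the same strain.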 To be noted: S. cerevisiae rad50 strain growth inhibition, stronger effect = higher value. The essentials:
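Relative growth inhibition (compound vs vehicle) was measured in yeast with a defined repair-gene alteration.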

The nature of experiment [2]: NCI Yeast Anticancer Drug Screen. Data for the mec2-1 strain (AID 157). The conditions noted are these: S. cerevisiae mec2-1 strain, stronger effect = higher value. The essentials:
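Strain: mec2-1 (DNA repair/cell cycle alteration). Compound exposure, then growth measured; inhibition expressed relative to vehicle.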

Experiment [3] is described as follows: NCI Yeast Anticancer Drug Screen. Data for the sgs1 mgt1 strain (AID 161).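 Note: 0% = growth of cultures given vehicle only.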 The conditions noted are these: S. cerevisiae sgs1 mgt1 strain, stronger effect = higher value. The essentials:
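Inhibition of yeast growth, normalised to vehicle-treated controls, is reported for a strain bearing genetic alterations in DNA damage repair.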

The nature of experiment [4]: NCI Yeast Anticancer Drug Screen. Data for the cln2 rad14 strain (AID 165).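 Note: 0% = growth equal to vehicle treated cultures.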 The conditions noted are these: S. cerevisiae cln2 rad14 strain, stronger effect = higher value. The essentials:
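Compounds are applied to the cln2 rad14 yeast strain, and growth is then compared with that of vehicle-treated cultures to give inhibition.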

A short description of experiment [5]: NCI Yeast Anticancer Drug Screen. Data for the bub3 strain (AID 167). To be noted: S. cerevisiae bub3 mutant strain, stronger effect = higher value. In a few lines:
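Screening used yeast with an engineered genetic alteration affecting cell cycle control. Compound-exposed cultures were compared with vehicle cultures, and reduced growth was taken as inhibition.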

Experiment [6] in a line: NCI Yeast Anticancer Drug Screen. Data for the mlh1 rad18 strain (AID 175). To be noted: S. cerevisiae mlh1 rad18 strain growth inhibition, stronger effect = higher value. In a few lines:
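Read-out is yeast growth inhibition, calculated against vehicle-only controls. The compound was applied to a strain engineered with DNA damage repair alterations.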

The mark [7] stands for this setting: at 5.0 µM (retest, dose inferred, filed as 0.5).
The mark [8] stands for this setting: at 50.0 µM (retest, dose inferred, filed as 5.0).

Regarding `CN(C)c1ccc2c(c1)N(C)c1ccccc1C2(Cl)c1ccccc1` (stereo not given), the growth inhibition in experiment [1] (setting [7]) is 96% (active); in experiment [1] (setting [8]), 99% (active); in experiment [1] (at 50.0 µM), 99.2% (active); in experiment [2] (setting [7]) it was 99% (active); in experiment [2] (setting [8]), 100% (active); in experiment [2] (at 50.0 µM), 99.5% (active). In addition, the growth inhibition was 90% (active) in experiment [3] (setting [7]); 99% (active) in experiment [3] (setting [8]); 99.3% (active) in experiment [3] (at 50.0 µM); 70% (active) in experiment [4] (setting [7]); 98% (active) in experiment [4] (setting [8]); 99.2% (active) in experiment [4] (at 50.0 µM). Moreover, the growth inhibition in experiment [5] (setting [7]) was 89% (active); in experiment [5] (setting [8]), 99% (active); in experiment [5] (at 50.0 µM), 99.3% (active); in experiment [6] (setting [7]) it was 95% (active); in experiment [6] (setting [8]), 99% (active); in experiment [6] (at 50.0 µM), 99.4% (active).
With `CN(C)CCNc1ccc([N+](=O)[O-])c2nc3ccccc3c(N)c12`, the growth inhibition was -34% in experiment [1] (setting [7]); -7% in experiment [1] (setting [8]); -1.9% in experiment [1] (at 50.0 µM); -37% in experiment [2] (setting [7]); 6% in experiment [2] (setting [8]); -40.8% in experiment [2] (at 50.0 µM). Also, the growth inhibition was 34% in experiment [3] (setting [7]); -24% in experiment [3] (setting [8]); 45.9% in experiment [3] (at 50.0 µM); -17% in experiment [4] (setting [7]); 0% in experiment [4] (setting [8]); 8.55% in experiment [4] (at 50.0 µM). Moreover, the growth inhibition in experiment [5] (setting [7]) was -8%; in experiment [5] (setting [8]), 12%; in experiment [5] (at 50.0 µM), -7.15%; in experiment [6] (setting [7]), -53%; in experiment [6] (setting [8]), -10%; in experiment [6] (at 50.0 µM), 65.8%.
Take `COc1cc(C2CC(C)(OC)Oc3cc4c(cc32)OCO4)cc(OC)c1O` (stereo not given): the growth inhibition in experiment [1] (setting [7]) was 1%; in experiment [1] (setting [8]), 55%; in experiment [1] (at 50.0 µM), 14.9%; in experiment [2] (setting [7]), 2%; in experiment [2] (setting [8]), 16%; in experiment [2] (at 50.0 µM), -5.5%. Besides, the growth inhibition in experiment [3] (setting [7]) is -3%; in experiment [3] (setting [8]), 50%; in experiment [3] (at 50.0 µM), 28.8%; in experiment [4] (setting [7]), 12%; in experiment [4] (setting [8]), 37%; in experiment [4] (at 50.0 µM) it was 4.55%. The growth inhibition in experiment [5] (setting [7]) is 10%; in experiment [5] (setting [8]), 55%; in experiment [5] (at 50.0 µM) it was -2.1%; in experiment [6] (setting [7]) it was 0%; in experiment [6] (setting [8]), 63%; in experiment [6] (at 50.0 µM), 31.2%.
Take `N#C/C(=C1C=C/C(=N/O)C=C/1Cl)c1ccccc1`: the growth inhibition is -3% in experiment [1] (setting [7]); -7% in experiment [1] (setting [8]); 21.7% in experiment [1] (at 50.0 µM); -7% in experiment [2] (setting [7]); 4% in experiment [2] (setting [8]); 24.3% in experiment [2] (at 50.0 µM). Further, the growth inhibition in experiment [3] (setting [7]) was 4%; in experiment [3] (setting [8]), 36%; in experiment [3] (at 50.0 µM) it was 51.9%; in experiment [4] (setting [7]) it was -15%; in experiment [4] (setting [8]), 6%; in experiment [4] (at 50.0 µM) it was 69.5%. The growth inhibition in experiment [5] (setting [7]) is 5%; in experiment [5] (setting [8]), 18%; in experiment [5] (at 50.0 µM), 28.1%; in experiment [6] (setting [7]), -11%; in experiment [6] (setting [8]), 10%; in experiment [6] (at 50.0 µM), 26.4%.
As to `O=C1c2ccccc2CC(Br)c2ccccc21` (stereo not given), the growth inhibition is -2% in experiment [1] (setting [7]); 97% (active) in experiment [1] (setting [8]); 97.2% (active) in experiment [1] (at 50.0 µM); -4% in experiment [2] (setting [7]); 94% (active) in experiment [2] (setting [8]); 27.4% in experiment [2] (at 50.0 µM). Also, the growth inhibition in experiment [3] (setting [7]) is 3%; in experiment [3] (setting [8]), 94% (active); in experiment [3] (at 50.0 µM), 81.8% (active); in experiment [4] (setting [7]) it was -77%; in experiment [4] (setting [8]), 80% (active); in experiment [4] (at 50.0 µM) it was 1.7%. Further, the growth inhibition in experiment [5] (setting [7]) was -10%; in experiment [5] (setting [8]), -3%; in experiment [5] (at 50.0 µM), 42.5%; in experiment [6] (setting [7]), 1%; in experiment [6] (setting [8]) it was 98% (active); in experiment [6] (at 50.0 µM), 97.7% (active).
With `Cc1ccc(NC(=O)/C(CC(=O)c2sc(Nc3ccc(Cl)c(Cl)c3)nc2C)=N\Nc2ccc([N+](=O)[O-])cc2[N+](=O)[O-])c(C)c1`, the growth inhibition in experiment [1] (setting [7]) was 1%; in experiment [1] (setting [8]) it was 97% (active); in experiment [1] (at 50.0 µM), 97.7% (active); in experiment [2] (setting [7]), -4%; in experiment [2] (setting [8]), 96% (active); in experiment [2] (at 50.0 µM), 98.3% (active). The growth inhibition was 5% in experiment [3] (setting [7]); 93% (active) in experiment [3] (setting [8]); 94.5% (active) in experiment [3] (at 50.0 µM); 0% in experiment [4] (setting [7]); 98% (active) in experiment [4] (setting [8]); 97.1% (active) in experiment [4] (at 50.0 µM). For the same molecule, the growth inhibition in experiment [5] (setting [7]) was -10%; in experiment [5] (setting [8]) it was 99% (active); in experiment [5] (at 50.0 µM) it was 96.8% (active); in experiment [6] (setting [7]) it was 5%; in experiment [6] (setting [8]) it was 96% (active); in experiment [6] (at 50.0 µM), 96.8% (active).
Turning to `O=C(CCCCN1CCN2c3ccccc3CCC2C1)c1ccccc1` (stereo not given), the growth inhibition was -3% in experiment [1] (setting [7]); 51% in experiment [1] (setting [8]); 90.4% (active) in experiment [1] (at 50.0 µM); 2% in experiment [2] (setting [7]); 53% in experiment [2] (setting [8]); 70.9% (active) in experiment [2] (at 50.0 µM). Moreover, the growth inhibition in experiment [3] (setting [7]) was 15%; in experiment [3] (setting [8]), 80% (active); in experiment [3] (at 50.0 µM), 94.4% (active); in experiment [4] (setting [7]), -2%; in experiment [4] (setting [8]), 39%; in experiment [4] (at 50.0 µM), 58.8%. The growth inhibition in experiment [5] (setting [7]) was 1%; in experiment [5] (setting [8]), 37%; in experiment [5] (at 50.0 µM), 53.8%; in experiment [6] (setting [7]), 38%; in experiment [6] (setting [8]), 83% (active); in experiment [6] (at 50.0 µM) it was 68.9%.
Turning to `CCCCCCCCCCCCCCNC(=O)C[N+](C)(C)Cc1ccccc1`, the growth inhibition is 99% (active) in experiment [1] (setting [7]); 99% (active) in experiment [1] (setting [8]); 99.5% (active) in experiment [1] (at 50.0 µM); 99% (active) in experiment [2] (setting [7]); 100% (active) in experiment [2] (setting [8]); 99.7% (active) in experiment [2] (at 50.0 µM). The growth inhibition in experiment [3] (setting [7]) is 99% (active); in experiment [3] (setting [8]), 99% (active); in experiment [3] (at 50.0 µM) it was 99.3% (active); in experiment [4] (setting [7]) it was 99% (active); in experiment [4] (setting [8]) it was 99% (active); in experiment [4] (at 50.0 µM), 99.5% (active). For the same molecule, the growth inhibition is 99% (active) in experiment [5] (setting [7]); 99% (active) in experiment [5] (setting [8]); 99.4% (active) in experiment [5] (at 50.0 µM); 99% (active) in experiment [6] (setting [7]); 99% (active) in experiment [6] (setting [8]); 99.6% (active) in experiment [6] (at 50.0 µM).
Take `COc1ccc(-c2c(COC(C)=O)c(COC(C)=O)c3n2CCC3)cc1`: the growth inhibition in experiment [1] (setting [7]) is -4%; in experiment [1] (setting [8]) it was 34%; in experiment [1] (at 50.0 µM) it was 98.5% (active); in experiment [2] (setting [7]) it was -4%; in experiment [2] (setting [8]), 19%; in experiment [2] (at 50.0 µM), 99.1% (active). In addition, the growth inhibition is -6% in experiment [3] (setting [7]); 23% in experiment [3] (setting [8]); 98.9% (active) in experiment [3] (at 50.0 µM); -3% in experiment [4] (setting [7]); -4% in experiment [4] (setting [8]); 97.8% (active) in experiment [4] (at 50.0 µM). The growth inhibition in experiment [5] (setting [7]) is -6%; in experiment [5] (setting [8]) it was -3%; in experiment [5] (at 50.0 µM), 98.8% (active); in experiment [6] (setting [7]), -6%; in experiment [6] (setting [8]), 40%; in experiment [6] (at 50.0 µM), 98.8% (active).
With `CCc1ccc(CC(=O)O)c2ccc3c(C)ccc(C)c3c12`, the growth inhibition in experiment [1] (setting [7]) was 15%; in experiment [1] (setting [8]) it was 96% (active); in experiment [1] (at 50.0 µM), 98.9% (active); in experiment [2] (setting [7]) it was 14%; in experiment [2] (setting [8]) it was 98% (active); in experiment [2] (at 50.0 µM), 95.8% (active). The growth inhibition is 14% in experiment [3] (setting [7]); 97% (active) in experiment [3] (setting [8]); 98.6% (active) in experiment [3] (at 50.0 µM); 19% in experiment [4] (setting [7]); 93% (active) in experiment [4] (setting [8]); 95.8% (active) in experiment [4] (at 50.0 µM). For the same molecule, the growth inhibition was 11% in experiment [5] (setting [7]); 51% in experiment [5] (setting [8]); 63.5% in experiment [5] (at 50.0 µM); 8% in experiment [6] (setting [7]); 96% (active) in experiment [6] (setting [8]); 94.4% (active) in experiment [6] (at 50.0 µM).
